Assay results published in PubChem BioAssay (NCI).
The panel holds about 83,000 compounds, 20% with a hit somewhere; the sample as a whole holds those more often.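 Results are percent growth after 48 hours of single-concentration exposure. 100 means growth as in untreated cells, lower positive values show inhibition; negative values down to -100 show cell death.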 Active and inactive are the calls of the source. How the source made its calls: active means growth percent below 10; inactive means the rest.

What was measured:
Assay in all cases: NCI-60 one-dose screen, 48 h (100 = growth as untreated, 0 = no growth, -100 = all killed)
T-47D breast = test system: T-47D breast
BT-549 breast = test system: BT-549 breast
MDA-MB-435 melanoma = test system: MDA-MB-435 melanoma
SW-620 colon = test system: SW-620 colon
MCF7 breast = test system: MCF7 breast
HCT-116 colon = test system: HCT-116 colon
HCC-2998 colon = test system: HCC-2998 colon
KM12 colon = test system: KM12 colon

Measured: growth

CC(=O)/C=C/c1ccc(OCc2ccc(C(C)(C)C)cc2)cc1
active: T-47D breast; 100 µM 5.88%
inactive: T-47D breast; 10 µM 52.8% | BT-549 breast; 10 µM 103% | BT-549 breast; 100 µM 21.3% | MDA-MB-435 melanoma; 10 µM 78.4% | MDA-MB-435 melanoma; 100 µM 39.5% | SW-620 colon; 10 µM 72.1% | SW-620 colon; 100 µM 38.6% | MCF7 breast; 10 µM 66.6% | MCF7 breast; 100 µM 41.8% | HCT-116 colon; 10 µM 68.9% | HCT-116 colon; 100 µM 25.3% | HCC-2998 colon; 10 µM 92.1% | HCC-2998 colon; 100 µM 86.8%

[Cu+].[NH-][C@H]1C[N-]C(=O)[C@H]([C@H]2CCN=C(N)N2)[N-]C(=O)/C(=C\NC(N)=O)[N-]C(=O)[C@H](CNC(=O)C[C@@H](N)CCCN)[N-]C(=O)[C@H](CO)[N-]C1=O
inactive: T-47D breast; 10 µM unless noted 89.5% | BT-549 breast; 10 µM unless noted 104% | MDA-MB-435 melanoma; 10 µM unless noted 94.3% | SW-620 colon; 10 µM unless noted 91.7% | MCF7 breast; 10 µM unless noted 101% | HCT-116 colon; 10 µM unless noted 97.4% | HCC-2998 colon; 10 µM unless noted 110%

CCN(CC)CCOc1ccccc1C
inactive: T-47D breast; 10 µM unless noted 98.3% | BT-549 breast; 10 µM unless noted 102% | MDA-MB-435 melanoma; 10 µM unless noted 106% | SW-620 colon; 10 µM unless noted 107% | MCF7 breast; 10 µM unless noted 100% | HCT-116 colon; 10 µM unless noted 98.3% | HCC-2998 colon; 10 µM unless noted 107%

CCNC(=O)Nc1ncccc1OCc1ccc(F)cc1
inactive: T-47D breast; 10 µM unless noted 90.3% | BT-549 breast; 10 µM unless noted 114% | MDA-MB-435 melanoma; 10 µM unless noted 101% | SW-620 colon; 10 µM unless noted 104% | MCF7 breast; 10 µM unless noted 84% | HCT-116 colon; 10 µM unless noted 97.9% | HCC-2998 colon; 10 µM unless noted 91.2%

COc1ccc(/C(C)=C(\c2ccc(OCCN3CCCCCC3)cc2)c2ccc(OC(=O)C3CCCCC3)cc2)cc1
active: T-47D breast; 10 µM unless noted -57% | BT-549 breast; 10 µM unless noted -78.2% | MDA-MB-435 melanoma; 10 µM unless noted -77.1% | SW-620 colon; 10 µM unless noted -49.8% | MCF7 breast; 10 µM unless noted -23.6% | HCT-116 colon; 10 µM unless noted -63.9% | HCC-2998 colon; 10 µM unless noted -79%

CC(=O)N1N=C(c2ccc(Nc3nc(Nc4ccc(F)cc4)nc(Nc4ccc(F)cc4)n3)cc2)CC1c1ccccc1 (stereo not drawn)
inactive: T-47D breast; 10 µM unless noted 56.2% | BT-549 breast; 10 µM unless noted 120% | MDA-MB-435 melanoma; 10 µM unless noted 105% | SW-620 colon; 10 µM unless noted 95.7% | MCF7 breast; 10 µM unless noted 66.2% | HCT-116 colon; 10 µM unless noted 80.7% | HCC-2998 colon; 10 µM unless noted 94.3%

CC(=O)/C=C/c1ccc(N(CCO)Cc2ccc(C(C)(C)C)cc2)cc1
active: T-47D breast; 100 µM -83.2% | BT-549 breast; 100 µM -88.9% | MDA-MB-435 melanoma; 100 µM -94.4% | SW-620 colon; 100 µM -91.8% | MCF7 breast; 100 µM -55.4% | HCT-116 colon; 100 µM -98.1% | HCC-2998 colon; 100 µM -89.2% | KM12 colon; 100 µM -78.2%
inactive: T-47D breast; 10 µM 60.2% | BT-549 breast; 10 µM 79% | MDA-MB-435 melanoma; 10 µM 80.7% | SW-620 colon; 10 µM 83.9% | MCF7 breast; 10 µM 62.9% | HCT-116 colon; 10 µM 67.2% | HCC-2998 colon; 10 µM 86.7% | KM12 colon; 10 µM 81.2%

COc1ccc2c(c1)c(C(=O)c1nc(-c3cn(C)c4ccccc34)no1)cn2C
inactive: T-47D breast; 10 µM unless noted 77.5% | BT-549 breast; 10 µM unless noted 98% | MDA-MB-435 melanoma; 10 µM unless noted 76.7% | SW-620 colon; 10 µM unless noted 87% | MCF7 breast; 10 µM unless noted 24% | HCT-116 colon; 10 µM unless noted 99.5% | HCC-2998 colon; 10 µM unless noted 95.3%

CC(=O)/C=C/c1ccc(N(C)Cc2ccc(C(C)(C)C)cc2)cc1
inactive: T-47D breast; 10 µM 62.5% | BT-549 breast; 10 µM 101% | MDA-MB-435 melanoma; 10 µM 88.5% | SW-620 colon; 10 µM 88.5% | MCF7 breast; 10 µM 80.3% | HCT-116 colon; 10 µM 79.9% | HCC-2998 colon; 10 µM 99.6% | KM12 colon; 10 µM 95.5%
active: T-47D breast; 100 µM -53.9% | BT-549 breast; 100 µM -90.8% | MDA-MB-435 melanoma; 100 µM -54.3% | SW-620 colon; 100 µM -53.5% | MCF7 breast; 100 µM -22.6% | HCT-116 colon; 100 µM -66.2% | HCC-2998 colon; 100 µM -41.2% | KM12 colon; 100 µM -45.7%

CCOC(=O)c1nnn(Cc2cc(=O)oc3c2ccc2ccccc23)c1C
inactive: T-47D breast; 10 µM unless noted 93.9% | BT-549 breast; 10 µM unless noted 108% | MDA-MB-435 melanoma; 10 µM unless noted 105% | SW-620 colon; 10 µM unless noted 107% | MCF7 breast; 10 µM unless noted 92% | HCT-116 colon; 10 µM unless noted 89.3% | HCC-2998 colon; 10 µM unless noted 106%

CCCc1cc(C(N)=S)ccn1
inactive: T-47D breast; 10 µM unless noted 105% | BT-549 breast; 10 µM unless noted 98.1% | MDA-MB-435 melanoma; 10 µM unless noted 105% | SW-620 colon; 10 µM unless noted 107% | MCF7 breast; 10 µM unless noted 108% | HCT-116 colon; 10 µM unless noted 95.8% | HCC-2998 colon; 10 µM unless noted 108%

C[N+]1=C(/C=C\C=C\c2ccccc2)C(C)(C)c2ccccc21
inactive: BT-549 breast; 10 µM unless noted 22.5% | SW-620 colon; 10 µM unless noted 19.8% | HCT-116 colon; 10 µM unless noted 14.3% | HCC-2998 colon; 10 µM unless noted 47.9% | KM12 colon; 10 µM unless noted 22.2%
active: T-47D breast; 10 µM unless noted -1.09% | MDA-MB-435 melanoma; 10 µM unless noted 9.04% | MCF7 breast; 10 µM unless noted 7.58%

CCOC(=O)C1=C(C)N=C2SC=C(c3ccc(F)cc3)N2[C@H]1c1cn(-c2ccccc2)nc1-c1ccc(Cl)cc1
inactive: T-47D breast; 10 µM unless noted 79.6% | BT-549 breast; 10 µM unless noted 93.1% | MDA-MB-435 melanoma; 10 µM unless noted 94.4% | SW-620 colon; 10 µM unless noted 100% | MCF7 breast; 10 µM unless noted 87.2% | HCT-116 colon; 10 µM unless noted 90% | HCC-2998 colon; 10 µM unless noted 105% | KM12 colon; 10 µM unless noted 107%
